Screens from PubChem BioAssay.
GLD-1 TGE inh: GLD-1-TGE RNA interaction inhibition (C. elegans); Q17339; purified GLD-1 + fluorescein TGE RNA, fluorescence polarization; inhibition, % at 5.96 µM; hit rate 0.44% among 320,000; AID 2280;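 active means percent inhibition above a per-plate cutoff, the plate mean of test compounds plus 3 SD, cut at about 30% in these data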;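 further: 0% = DMSO wells with GLD-1 and probe and 100% = wells lacking GLD-1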
MEX-5 binding: C. elegans MEX-5 TCR-2 RNA binding activity | Q9XUB2 | MEX-5/FITC-TCR2 RNA binding, fluorescence polarization; hits give low values | activity score (negative = inhibition of binding), % at 10 µM | hit rate 0.38% among 300,000 | AID 1832;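 active means inhibition past about -25% in most replicates, and total fluorescence under double the plate's negative control median, limit read from the data; inconclusive means replicates evenly split on the limit, or fluorescence at least double controls; inactive means too little inhibition in most replicates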;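 further: 0% = DMSO and -100% = 5 µM competing unlabeled TCR2 RNA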
Bcl-xL primary: blocks human Bcl-xL binding to Bim BH3 peptide; GST-Bcl-xL / FITC-Bim BH3 peptide fluorescence polarization; hit rate 0.7% among 320,000; inhibition, % at 10.9 µM;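 active means inhibition above the mean of all tested compounds plus 3 SD, cutoff set per campaign, cut at about 30% in these data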;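 further: 0% = DMSO wells and 100% = unlabeled Bim-BH3 peptide competitor; inhibitors lower millipolarization by displacing the labeled peptide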
Target sequence (Q07817 whole entry, looked up): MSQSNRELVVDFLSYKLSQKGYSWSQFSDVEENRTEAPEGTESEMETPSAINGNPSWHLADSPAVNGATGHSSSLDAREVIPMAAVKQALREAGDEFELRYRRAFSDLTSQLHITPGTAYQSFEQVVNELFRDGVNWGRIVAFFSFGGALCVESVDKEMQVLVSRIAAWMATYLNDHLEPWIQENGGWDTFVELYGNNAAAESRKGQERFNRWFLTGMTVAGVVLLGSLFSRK
MCL1 BIM primary: MCL1-BIM-BH3 interaction inhibition (human). Q07820. GST-MCL1 / FITC-Bim-BH3 fluorescence polarization. inhibition, % at 10.9 µM. hit rate 0.68% among 320,000. AID 2057;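 active means inhibition above the mean inhibition of all tested compounds plus 3 SD, set per campaign, cut at about 40% in these data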;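 further: 0% = DMSO wells and 100% = unlabeled Bim-BH3 peptide control; higher means more loss of mP so more displacement of Bim peptide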
Target sequence (Q07820 whole entry, looked up): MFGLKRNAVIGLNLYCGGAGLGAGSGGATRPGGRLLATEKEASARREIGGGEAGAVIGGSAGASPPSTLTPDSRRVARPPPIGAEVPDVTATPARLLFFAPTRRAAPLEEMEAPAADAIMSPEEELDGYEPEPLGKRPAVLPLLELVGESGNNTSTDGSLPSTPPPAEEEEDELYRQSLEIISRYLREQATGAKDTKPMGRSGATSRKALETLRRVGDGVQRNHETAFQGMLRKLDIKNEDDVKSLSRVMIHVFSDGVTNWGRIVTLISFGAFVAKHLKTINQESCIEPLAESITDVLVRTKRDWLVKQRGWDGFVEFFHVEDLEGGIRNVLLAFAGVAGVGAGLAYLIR
IDE cell inh: inhibits human insulin-degrading enzyme in HEK cells. hit rate 0.41% among 320,000. inhibition, % at 5.59 µM. FAbetaB cleavage, fluorescence polarization;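 active means percent inhibition above the average of all tested compounds plus 3 SD, set per screening campaign, cut at about 16% in these data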;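 further: IDE supplied by intact live HEK cells; FP after avidin binding of uncleaved biotin substrate so inhibition keeps polarization high; 0% = DMSO wells and 100% = 60 µM reference IDE inhibitor Ii1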
IDE act: boosts human insulin-degrading enzyme activity in HEK cells; activation, % at 5.96 µM; P14735; hit rate 0.073% among 340,000; FAbeta-B cleavage, fluorescence polarization; 0% vehicle, 100% cell-free pure enzyme wells;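 active means activation above the mean of all tested compounds plus 3 SD, set per screening campaign, cut at about 17% in these data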
IDE inh confirm: cellular human IDE inhibition, confirmation; HEK cells, FAbetaB cleavage, fluorescence polarization; shares compounds with IDE cell inh; AID 435028; inhibition, % at 5.59 µM; hit rate 51% among 1,200;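 active means mean inhibition across triplicate wells above the cutoff set by the earlier primary insulin-degrading enzyme screen, cut at about 16% in these data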;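 further: 0% = DMSO wells and 100% = 60 µM reference IDE inhibitor Ii1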
HEK cytotox: HEK cell cytotoxicity, counter-screen for IDE inhibitors; inhibition, % at 5.59 µM; AID 449730; shares compounds with IDE cell inh; hit rate 28% among 1,200; HEK293 cytotoxicity, ATP luminescence; in the data active means inhibition above about 22%;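 further: 0% = vehicle wells and 100% = reference cytotoxic drug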
IDE FP artifact: fluorescence interference counter-screen for IDE inhibitors; shares compounds with IDE cell inh; FP counterscreen for fluorescent artifacts, IDE probe project; IC50, µM; 30 tested, under 10 active; AID 588718; call rule not given here
Active calls of the source: *; u = inconclusive; x = no result shown. Only some compounds are listed: those with a hit (about 1.5% of all), similar ones and a draw of the others.

SMILES	GLD-1 TGE inh	MEX-5 binding	Bcl-xL primary	MCL1 BIM primary	IDE cell inh	IDE act	IDE inh confirm	HEK cytotox	others
CSc1nsc(SCC(=O)Nc2ccccc2C(=O)O)n1	-1	-1	9	3	17*	-10	15	12
Cc1cccc(N2CCN(C(=O)CCn3c(=O)[nH]c4ccsc4c3=O)CC2C)c1 (stereo not given)	3	1	4	2	24*	-14	16	9
Cc1ccc(N(Cc2ccc(C(=O)NN=C3CCN(C)CC3)cc2)S(C)(=O)=O)cc1C	5	0	4	13	-1	7	x	x
Cc1ccc(C)c(NC(=O)CN2C(=O)NC(C)(c3ccc4c(c3)OCCO4)C2=O)c1 (stereo not given)	5	x	0	-8	3	3	x	x
CCC1CCCN1Cn1cnc2c([nH]c3ccc(C)cc32)c1=O (stereo not given)	0	-2	0	6	-4	-5	x	x
COc1ccccc1NC(=O)c1ccc(NC(=O)COC(=O)C2CC2C)cc1 (stereo not given)	12	-2	2	-13	19*	-3	3	9
COc1ccccc1NC(=O)CCN1C(=O)c2ccccc2C1=O	-4	-4	5	4	0	1	x	x
CC1c2cccn2CCN1S(=O)(=O)c1ccc(F)cc1 (stereo not given)	1	x	8	2	0	0	x	x
CCCN1C(=O)/C(=C/c2c(N3CCNC(=O)C3CC(=O)OCC)nc3c(C)cccn3c2=O)SC1=S (stereo not given)	-94	-17	-33	-82	65*	-130	29*	32*
CC1=CC(C)(C)Nc2ccc(OC(=O)C(C)N3C(=O)c4ccccc4C3=O)cc21 (stereo not given)	7	-3	3	1	26*	-9	24*	76*
O=C(CCC1N=C2c3ccccc3N=C(SCc3ccccc3Cl)N2C1=O)NCc1ccco1 (stereo not given)	2	2	3	11	21*	0	2	19
Cc1cc(/C=C(/C#N)c2nc3ccccc3[nH]2)c(C)n1-c1cccc([N+](=O)[O-])c1	4	0	10	4	2	-4	x	x
COC(=O)CCCC[C@@H]1SC[C@@H](NC(=O)OC)[C@@H]1NC(=O)OC	8	-2	3	-3	-4	6	x	x
O=C(Nc1ccc(C(F)(F)F)cc1)c1csc(-c2ccncc2)n1	0	-1	4	-5	-2	-2	x	x
S=C(NCCCN1CCOCC1)N1CCN(c2nc(-c3ccccc3)cs2)CC1	0	1	6	5	23*	-6	2	27*
CCCN1C(=O)/C(=C/c2ccc(N3CCOCC3)cc2)NC1=S	-98	7	-99	-139	16*	-25	31*	17
Cc1cccc(CSc2nc3nc(C)cc(C)n3n2)c1	2	0	1	-1	1	0	x	x
O=c1c2cc(F)ccc2sn1-c1ccc(F)cc1	9	x	-12	20	35*	-22	18*	42*
Nc1ccc(N2CCN(c3ccc(F)cc3)CC2)cc1	-10	2	13	13	-1	1	x	x
CCOC(=O)CC1C(=O)NCCN1c1nc2ccc(C)cn2c(=O)c1/C=C1\SC(=S)N(CC(C)C)C1=O (stereo not given)	-44	7	-1	-28	56*	-186	58*	10
Cc1ccc(C(=O)/C=C/c2cc(Br)cc(Br)c2O)o1	2	1	3	-7	16*	-13	26*	21
COc1cc(OC)c(OC)cc1/C=C1\Oc2cc(OCC(=O)N3Cc4ccccc4C[C@H]3C(=O)O)ccc2C1=O	-47	26	-4	-23	62*	-94	106*	0
Cn1c(SCC(=O)N/N=C/C=C\c2ccco2)nc2ccccc21	3	2	12	29	2	-3	x	x
COc1ccc2c(c1)C1NC(=S)NC(C)(O2)C1C(=O)Nc1ccc(Cl)cc1 (stereo not given)	2	0	-16	-9	15	-7	x	x
O=C(NN1C(=O)/C(=C/c2ccc(O)cc2)SC1=S)c1ccccc1O	-108	u	-17	-46	103*	-84	120*	19
SMILES	GLD-1 TGE inh	MEX-5 binding	Bcl-xL primary	MCL1 BIM primary	IDE cell inh	IDE act	IDE inh confirm	HEK cytotox	others
COCCCN1C(=O)c2ccc(C(=O)OCC(=O)N(CCC#N)c3cc(C)cc(C)c3)cc2C1=O	2	1	-2	-7	1	3	x	x
CC1=CC(C)(C)Nc2ccc(OC(=O)c3cccnc3)cc21	2	4	2	3	22*	2	33*	103*
O=C(N/N=C/c1c(O)ccc2ccccc12)c1ccc(Br)o1	-52	-1	1	12	99*	-91	142*	102*
Cc1c(C(=O)NCc2ccccn2)sc2nc(-c3ccc(F)cc3)cn12	2	-2	6	10	20*	-11	11	62*
C/C=C(\C)CN1CCC(Oc2cc(C(=O)NC3CC3)ccc2OC)CC1	0	-1	4	5	-3	-1	x	x
Cc1ccc(OCCSc2nnc(-c3cccs3)n2C)cc1	-2	1	7	5	20*	-20	8	6
O=C(NCCN1CCOCC1)c1cccc(S(=O)(=O)N(Cc2ccccc2)c2ccccc2)c1	0	0	8	5	2	0	x	x
O=C(NCc1cccnc1)c1ccc(Br)s1	1	-1	5	3	-3	5	x	x
COc1cc(C(=O)OCC(=O)Nc2ccc3c(c2)OC(F)(F)O3)ccc1OCc1c(C)noc1C	1	0	3	-1	17*	1	3	7
O=C(Nc1cc(C(F)(F)F)cc(C(F)(F)F)c1)c1csc(-c2ccncc2)n1	x	x	x	x	x	x	x	x	IDE FP artifact=>55
O=[N+]([O-])c1ccc(-c2cn3nc(-c4ccccc4)c(-c4ccccc4)nc3n2)cc1	-12	-17	-13	-32	16	x	x	x
COc1cc(/C=C2\SC(=S)N(NC(C)=O)C2=O)ccc1OC(=O)c1ccco1	2	x	x	x	22*	-17	66*	11	IDE FP artifact=>55
Cc1[nH]c(=O)[nH]c(=S)c1C(=O)Nc1ccc(Cl)c(Cl)c1	-1	2	-16	-21	26*	-13	2	11
COCCN1CCN(C(=O)C2CCC(=O)N(CCc3ccccc3)C2)CC1 (stereo not given)	1	2	4	-2	1	-3	x	x
